# Test results taken from PubChem BioAssay.
# The source made the active and inactive calls.
# Tests used:
# [1] = binders of probe aFSTL3 on microarray, primary screen, stem cell growth factor project, biochemical, small-molecule microarray, fluorescence 635/667 (AID 1064); details: higher = more signal;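 also: measures binding of the biotinylated anti-FSTL3 antibody to printed compounds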
# [2] = binders from COS7 lysate, DM2A8 probe, primary screen, torsin A project, cell lysate, small-molecule microarray, fluorescence 635/667 (AID 1065); details: higher = more signal, COS7 lysate expressing mutant human TOR1A
# [3] = binders of probe aFGF2 on microarray, primary screen, stem cell growth factor project, biochemical, small-molecule microarray, fluorescence 635/667 (AID 1067); details: higher = more signal;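 also: measures binding of biotinylated aFGF2 protein to printed compounds on slides; z-score merges feature fluorescence and signal-to-noise across triplicate slides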
# [4] = binders of probe aFGF10 on microarray, primary screen, stem cell growth factor project, biochemical, small-molecule microarray, fluorescence 635/667 (AID 1071); details: higher = more signal;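 also: score merges 667 nm spot intensity and signal to noise from triplicate slides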
# [5] = target: Neurogenic locus notch homolog protein 2 (Homo sapiens) (UniProt Q04721); assay: Notch2 binders on small-molecule microarrays, primary screen, biochemical, small-molecule microarray, 635 nm fluorescence, stem cell growth factors (AID 1073); details: Notch2 binding, higher = more signal
# Neurogenic locus notch homolog protein 2 (Homo sapiens), sequence (Q04721 whole entry, looked up, canonical isoform): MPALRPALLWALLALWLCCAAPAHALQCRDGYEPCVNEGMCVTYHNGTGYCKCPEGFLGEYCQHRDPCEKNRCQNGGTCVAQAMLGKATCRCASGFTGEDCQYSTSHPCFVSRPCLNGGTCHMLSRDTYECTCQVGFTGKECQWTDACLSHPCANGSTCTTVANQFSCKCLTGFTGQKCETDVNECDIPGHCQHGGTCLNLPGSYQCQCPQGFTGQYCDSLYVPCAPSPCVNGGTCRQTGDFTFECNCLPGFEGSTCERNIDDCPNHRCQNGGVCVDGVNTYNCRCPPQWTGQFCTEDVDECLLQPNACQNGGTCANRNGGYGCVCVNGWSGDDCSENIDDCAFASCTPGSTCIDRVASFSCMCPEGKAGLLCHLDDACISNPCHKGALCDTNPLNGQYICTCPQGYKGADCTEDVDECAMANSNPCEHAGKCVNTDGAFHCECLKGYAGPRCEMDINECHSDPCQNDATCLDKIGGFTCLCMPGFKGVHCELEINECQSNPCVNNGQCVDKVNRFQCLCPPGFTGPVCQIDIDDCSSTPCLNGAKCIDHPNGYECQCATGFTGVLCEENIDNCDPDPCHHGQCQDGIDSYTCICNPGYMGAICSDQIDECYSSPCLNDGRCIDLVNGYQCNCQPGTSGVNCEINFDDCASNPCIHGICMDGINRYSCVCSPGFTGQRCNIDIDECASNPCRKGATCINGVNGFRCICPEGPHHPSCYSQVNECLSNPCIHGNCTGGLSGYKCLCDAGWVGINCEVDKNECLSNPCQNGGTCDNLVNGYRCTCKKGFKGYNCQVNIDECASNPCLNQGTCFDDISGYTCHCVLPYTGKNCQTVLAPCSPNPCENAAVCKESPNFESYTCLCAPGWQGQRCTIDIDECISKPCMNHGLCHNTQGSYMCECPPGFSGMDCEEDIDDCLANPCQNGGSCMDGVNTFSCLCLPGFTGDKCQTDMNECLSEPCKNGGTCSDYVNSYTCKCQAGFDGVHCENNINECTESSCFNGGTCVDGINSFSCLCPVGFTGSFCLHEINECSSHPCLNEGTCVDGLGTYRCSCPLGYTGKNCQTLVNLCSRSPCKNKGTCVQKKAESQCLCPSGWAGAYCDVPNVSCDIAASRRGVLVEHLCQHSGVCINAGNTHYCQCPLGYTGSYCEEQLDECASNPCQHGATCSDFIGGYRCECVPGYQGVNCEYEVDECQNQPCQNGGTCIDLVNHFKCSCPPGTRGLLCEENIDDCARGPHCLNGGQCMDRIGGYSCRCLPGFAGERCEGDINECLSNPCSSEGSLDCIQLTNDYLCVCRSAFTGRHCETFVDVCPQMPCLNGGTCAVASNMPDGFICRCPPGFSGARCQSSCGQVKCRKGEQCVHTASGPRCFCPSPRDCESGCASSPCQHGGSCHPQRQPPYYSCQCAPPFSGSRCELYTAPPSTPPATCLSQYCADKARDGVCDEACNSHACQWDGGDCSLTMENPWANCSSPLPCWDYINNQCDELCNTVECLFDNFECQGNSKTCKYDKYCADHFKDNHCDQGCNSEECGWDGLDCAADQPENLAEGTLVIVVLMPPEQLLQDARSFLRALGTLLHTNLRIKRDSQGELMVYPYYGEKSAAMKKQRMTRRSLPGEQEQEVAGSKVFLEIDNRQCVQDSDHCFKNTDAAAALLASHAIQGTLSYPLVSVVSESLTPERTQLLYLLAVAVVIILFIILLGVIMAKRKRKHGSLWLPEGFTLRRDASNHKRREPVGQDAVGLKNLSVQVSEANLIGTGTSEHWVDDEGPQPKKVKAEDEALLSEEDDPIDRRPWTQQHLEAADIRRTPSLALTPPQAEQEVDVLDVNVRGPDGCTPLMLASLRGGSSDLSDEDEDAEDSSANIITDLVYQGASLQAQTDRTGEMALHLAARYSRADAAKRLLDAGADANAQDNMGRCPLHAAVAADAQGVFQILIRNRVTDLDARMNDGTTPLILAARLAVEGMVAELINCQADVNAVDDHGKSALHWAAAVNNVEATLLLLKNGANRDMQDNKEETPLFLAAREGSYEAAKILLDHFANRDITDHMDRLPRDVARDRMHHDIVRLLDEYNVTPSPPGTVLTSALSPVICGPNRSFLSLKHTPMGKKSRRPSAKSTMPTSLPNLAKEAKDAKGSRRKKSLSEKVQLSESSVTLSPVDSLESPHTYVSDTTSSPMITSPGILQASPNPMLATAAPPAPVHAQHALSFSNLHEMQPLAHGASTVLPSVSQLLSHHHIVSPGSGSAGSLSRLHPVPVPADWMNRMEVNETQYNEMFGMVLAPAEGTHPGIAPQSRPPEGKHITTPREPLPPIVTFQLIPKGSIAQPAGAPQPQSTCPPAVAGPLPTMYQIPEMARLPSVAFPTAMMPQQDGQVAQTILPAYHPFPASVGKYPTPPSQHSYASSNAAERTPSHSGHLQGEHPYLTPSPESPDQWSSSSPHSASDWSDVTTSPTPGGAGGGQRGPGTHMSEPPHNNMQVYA
# [6] = target: Pro-neuregulin-1, membrane-bound isoform (Homo sapiens) (UniProt Q02297); assay: NRG1 binders on small-molecule microarrays, primary screen, psychiatric disease protein project, biochemical, small-molecule microarray, fluorescence 635/667 (AID 1075); details: NRG1 binding, 635 nm fluorescence, higher = more signal;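 also: score combines 667 nm spot fluorescence with signal to noise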
# Pro-neuregulin-1, membrane-bound isoform (Homo sapiens), sequence (Q02297 whole entry, looked up, the tested form may be a part, canonical isoform): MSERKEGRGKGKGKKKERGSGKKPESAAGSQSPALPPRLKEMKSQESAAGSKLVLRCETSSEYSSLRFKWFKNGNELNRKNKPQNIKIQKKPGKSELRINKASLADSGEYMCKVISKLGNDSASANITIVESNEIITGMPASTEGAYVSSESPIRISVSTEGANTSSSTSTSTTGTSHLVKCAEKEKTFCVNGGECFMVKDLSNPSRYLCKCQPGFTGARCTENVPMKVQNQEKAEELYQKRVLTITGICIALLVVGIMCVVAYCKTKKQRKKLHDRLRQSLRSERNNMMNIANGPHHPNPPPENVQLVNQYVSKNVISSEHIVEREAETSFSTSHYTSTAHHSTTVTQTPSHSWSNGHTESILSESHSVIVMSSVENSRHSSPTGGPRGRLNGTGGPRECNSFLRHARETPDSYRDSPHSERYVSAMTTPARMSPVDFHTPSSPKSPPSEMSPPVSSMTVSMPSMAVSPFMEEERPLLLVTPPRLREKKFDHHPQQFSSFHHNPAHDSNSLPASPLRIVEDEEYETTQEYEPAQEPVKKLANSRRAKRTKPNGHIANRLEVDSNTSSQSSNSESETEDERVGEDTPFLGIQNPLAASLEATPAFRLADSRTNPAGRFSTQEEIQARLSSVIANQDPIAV
# [7] = test system: Neuregulin-1 EGF-like domain; assay: binders of neuregulin-1 EGF-like domain, primary screen, biochemical, small-molecule microarray, 635 nm fluorescence (AID 1081); details: small-molecule microarray binding, higher = more signal;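 also: binding of the protein to compounds printed on small-molecule microarray slides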
# [8] = FRG1 promoter luciferase signal modulators, primary screen, FRG1 inhibition for FSHD, cell-based, C2C12 myotubes, firefly/Renilla luciferase, luminescence (AID 1084); details: higher = more signal, called active from +8 up or from −8 down
# [9] = binders of probe aFST on microarray, primary screen, stem cell growth factor project, biochemical, small-molecule microarray, fluorescence 635/667 (AID 1086); details: higher = more signal;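 also: score merges 667 nm fluorescence with signal-to-noise of each printed compound spot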
# [10] = binders of probe aHhip on microarray, primary screen, stem cell growth factor project, biochemical, small-molecule microarray, fluorescence 635/667 (AID 1087); details: higher = more signal;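 also: score merges spot fluorescence at 667nm with spot signal to noise ratio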
# [11] = test system: PRMT1 (protein arginine N-methyltransferase 1); assay: PRMT1 binders on small-molecule microarrays, primary screen, biochemical, small-molecule microarray, 635 nm fluorescence (AID 1088); details: small-molecule microarray binding, higher = more signal;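 also: binding of Prmt1 protein to compounds spotted on small-molecule microarray slides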
# [12] = yeast growth modulation, basal conditions, primary screen, YJM789 clinical isolate, OD600, 24 h (AID 1089);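 also: growth of clinical yeast isolate S. cerevisiae YJM 789 seeded 1000 cells per well; test concentration not given here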; details: S. cerevisiae YJM789 growth, higher = more signal, called active from +8 up or from −8 down
# [13] = fission yeast growth modulation, primary screen, strain 972, OD600, 24 h, no modulator (AID 1090);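 also: basal condition with compound alone and no growth modifier present; test concentration not given here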; details: S. pombe 972 growth, higher = more signal, called active from +8 up or from −8 down
# [14] = S. cerevisiae growth modulation with rapamycin, primary screen, strain BY4716, OD600, 96 h (AID 1091); details: higher = more signal, called active from +8 up or from −8 down; also: test concentration not given here
# [15] = target: Torsin-1A-interacting protein 2 (Homo sapiens) (UniProt Q8NFQ8); assay: LULL1 binders on small-molecule microarray, primary screen, cell lysate, human LULL1 lysate, 635/667 nm fluorescence (AID 1092); details: hLULL1 lysate binding, 635 nm fluorescence, higher = more signal;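 also: probe is lysate of COS7 cells overexpressing human LULL1; score merges per-feature 667 nm fluorescence with signal-to-noise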
# Torsin-1A-interacting protein 2 (Homo sapiens), sequence (Q8NFQ8 whole entry, looked up): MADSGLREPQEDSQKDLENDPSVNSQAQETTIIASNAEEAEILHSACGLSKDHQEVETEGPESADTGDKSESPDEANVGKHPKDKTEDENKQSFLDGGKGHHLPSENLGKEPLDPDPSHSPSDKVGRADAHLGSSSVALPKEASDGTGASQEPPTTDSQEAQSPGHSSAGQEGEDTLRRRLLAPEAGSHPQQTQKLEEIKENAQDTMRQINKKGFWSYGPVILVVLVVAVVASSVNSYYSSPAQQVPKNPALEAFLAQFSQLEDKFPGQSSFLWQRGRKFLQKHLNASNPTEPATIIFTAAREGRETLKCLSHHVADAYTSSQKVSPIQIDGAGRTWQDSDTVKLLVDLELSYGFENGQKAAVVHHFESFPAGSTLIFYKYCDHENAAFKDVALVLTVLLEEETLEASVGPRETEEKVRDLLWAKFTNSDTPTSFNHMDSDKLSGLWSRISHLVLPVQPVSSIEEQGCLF
# [16] = E. coli growth modulation, two-sided OD650, primary screen, E. coli filamentation project, strain DRC41, 24 h (AID 1093); details: OD650, 24 h, higher = more signal, called active from +8 up or from −8 down;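 also: MC1000 strain lacking acrAB efflux and sulA so SOS filamentation is blocked; test concentration not given here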
# [17] = small-molecule microarray binders of probe aLefty2, primary screen, biochemical, biotinylated probe, 635/667 nm fluorescence (AID 1094); details: higher = more signal;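 also: score merges spot fluorescence near 667 nm with spot signal-to-noise ratio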
# [18] = test system: Noggin (protein binding on small-molecule microarray); assay: Noggin binders on small-molecule microarray, primary screen, biochemical, 635/667 nm fluorescence (AID 1095); details: 635 nm fluorescence, higher = more signal;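 also: score merges 667 nm feature fluorescence with signal to noise over triplicate slides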
# [19] = target: Neurogenic locus notch homolog protein 3 (Homo sapiens) (UniProt Q9UM47); assay: NOTCH3 binders on small-molecule microarray, primary screen, biochemical, 635/667 nm fluorescence (AID 1096); details: NOTCH3 binding, 635 nm fluorescence, higher = more signal
# [20] = small-molecule microarray binders of probe aEGFR, primary screen, biochemical, biotinylated probe, 635/667 nm fluorescence (AID 1097); details: higher = more signal;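 also: probe is a biotinylated anti-EGFR antibody binding compounds printed on slides; score combines fluorescence near 667 nm and signal to noise of each spot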
SMILES,composite z-score [1],composite z-score [2],composite z-score [3],composite z-score [4],composite z-score [5],composite z-score [6],composite z-score [7],z-score [8],composite z-score [9],composite z-score [10],composite z-score [11],z-score [12],z-score [13],z-score [14],composite z-score [15],z-score [16],composite z-score [17],composite z-score [18],composite z-score [19],composite z-score [20]
COc1ccc(C#Cc2ccc3c(c2)[C@]2(C(=O)N3)[C@H](C(=O)O)[C@H]3C(=O)O[C@H](c4ccccc4)[C@H](c4ccccc4)N3[C@@H]2c2ccc(OCCO)cc2)cc1,-0.397,0.959,-0.0344,0.903,0.357,1.88,0.976,-0.176 (inactive),0.794,0.122,1.55,2.76 (inactive),-0.0666 (inactive),1.08 (inactive),2.37,2.26 (inactive),0.054,1,1.1,-0.0433
NC(=O)NCC#Cc1ccc2c(c1)[C@]1(C(=O)N2)[C@H](c2ccc(OCCO)cc2)N2[C@H](c3ccccc3)[C@H](c3ccccc3)OC(=O)[C@H]2[C@@H]1C(=O)N1CCN(c2ncccn2)CC1,-0.584,0.936,-0.0767,0.766,0.0776,0.29,-0.178,0.565 (inactive),-0.194,-0.0564,1.34,1.77 (inactive),0.494 (inactive),4.43 (inactive),1.6,1.31 (inactive),-0.0933,1.63,0.772,-0.15
OCc1ccc(-c2cc[n+](Cc3cccc(OC(F)(F)F)c3)cc2)cc1,0.253,0.502,-0.0887,-0.0076,1.4,1.48,0.946,1.41 (inactive),0.597,-0.0994,1.26,-1.54 (inactive),-19.5 (active),5.75 (inactive),1.99,0.261 (inactive),0.353,0.876,1.05,-0.0016
C=CCC(OC(C)=O)[C@@H]1[C@@H](N(Cc2ccc(-c3ccccc3)cc2)C(=O)c2cccc3ccccc23)c2cc(OCCCO)ccc2N1C(=O)c1ccc2ccccc2n1 (stereo not given in full),-0.0204,0.113,-0.102,-0.0251,0.127,0.152,-0.669,-1.45 (inactive),0.294,0.0373,0.171,-0.288 (inactive),-0.283 (inactive),-0.291 (inactive),0.53,0.488 (inactive),0.0469,-0.0394,0.336,0.045
CCC[C@@H]1C[C@@]1(CCC)[C@@H](NC(=O)c1cccs1)c1ccc(Cl)cc1,1.38,-0.553,-0.0861,-0.092,-1.6,0.161,-0.405,-2.04 (inactive),-0.711,-0.254,0.0333,-0.5 (inactive),-3.76 (inactive),-0.454 (inactive),1.4,0.102 (inactive),0.0395,-1.87,-0.118,-0.435
COC(=O)[C@@]1(Cc2ccc(OC)cc2)[C@H]2c3cc(C(=O)N(C)C)n(Cc4cc(C)n(C)n4)c3C[C@H]2CN1C(=O)c1ccccc1,0.223,0.221,0.468,1.26,1.33,1.92,1.31,2 (inactive),0.732,0.309,0.847,0.296 (inactive),0.134 (inactive),0.562 (inactive),3.99,-1.13 (inactive),0.14,0.119,0.598,0.0423
NC(=O)[C@@H]1[C@H]2C(=O)O[C@H](c3ccccc3)[C@H](c3ccccc3)N2[C@H](c2ccccc2OCCO)[C@@]12C(=O)Nc1ccc(C#CCCO)cc12,-0.159,0.45,-0.0502,-0.0477,0.0307,0.352,0.0434,0.7 (inactive),-0.0579,-0.236,-0.155,0.566 (inactive),-0.145 (inactive),2.38 (inactive),0.417,0.973 (inactive),-0.143,-0.209,-0.196,-0.131
COc1ccccc1CN1C(=O)c2ccccc2[C@@]2(Cc3ccccc3N(C3CC3)C2=O)[C@@H]1c1ccc(CO)cc1,-0.262,-0.804,-0.107,0.0106,-0.461,0.937,-0.0422,-0.223 (inactive),0.0845,-0.164,0.0943,-0.245 (inactive),-0.384 (inactive),-2.24 (inactive),0.861,-0.134 (inactive),-0.0699,-0.2,-0.473,-0.181
C=CCOc1ccc([C@@H]2CC=C(C(=O)OCC)[C@H](c3cccc(Br)c3)N2S(=O)(=O)c2ccc(C)cc2)cc1,0.474,-0.229,-0.0901,-0.0763,-0.672,0.866,0.0455,-4.03 (inactive),0.176,-0.3,-0.227,-2.1 (inactive),-0.493 (inactive),0.196 (inactive),0.652,-0.372 (inactive),0.049,-0.351,-0.32,-0.0456
O=C(N1CCOCC1)[C@@]1(CCS(=O)(=O)c2ccccc2)COC(c2ccc(OCCCO)cc2)=N1,0.229,0.281,-0.0348,0.797,-0.194,0.929,0.942,-1.85 (inactive),0.54,0.041,0.988,0.0962 (inactive),0.365 (inactive),-0.408 (inactive),3.18,1.01 (inactive),-0.139,0.0307,0.0961,-0.174
CCCC=C(CCC)[C@@H](NS(=O)(=O)c1ccccc1)c1ccc(C(F)(F)F)cc1,-0.201,0.322,0.174,0.96,1.55,1.52,1.13,-2.28 (inactive),1.05,0.28,1.39,0.3 (inactive),1.39 (inactive),12.1 (active),3.47,-0.644 (inactive),0.413,0.554,1.08,0.132
